# In PubChem BioAssay AID686970 (National Center for Advancing Translational Sciences (NCATS), 2013):
# The whole screen tested about 360,000 compounds, of which about 6,000 (1.7%) were called active. About 8% were inconclusive and are not listed. Many of the other results were omitted from the sample, so actives are more common in it than they were. Values without a mark were called inactive. The call rests on the fitted dose curve; in most records, active means well fitted cell-killing curve with a large enough effect; inconclusive means small, poorly fitted or top-dose-only effect, or effect the other way; inactive means flat fitted curve, though single readings scatter.
# Assay: qHTS for induction of synthetic lethality in tumor cells producing 2HG: qHTS for the HT-1080-NT fibrosarcoma cell line;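 further: NT is the 2HG producing partner of a matched IDH1 knockdown line; nearly all actives have a fitted effect of over 55% in size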;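 on activity, negative = less viability: 0% = DMSO-treated cells and -100% = media-only wells without cells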
# Conditions: HT-1080-NT fibrosarcoma viability, CellTiter-Glo ATP luminescence, 48 h; series mostly up to 46.1 µM; activity, negative = less viability: at the top concentration
# Summary of the method: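 A 48-hour cytotoxicity screen used HT-1080-NT cells plated 2 hours before compound delivery. ATP-based CellTiter-Glo luminescence measured viability, normalized to DMSO and no-cell controls.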
# Potency means the concentration at half of the fitted maximal effect.
Compound,"activity, negative = less viability [%]",Potency
NS(=O)(=O)c1ccc(NC(=O)CSc2nnc3c(n2)[nH]c2ccccc23)cc1,-10.4,
Cc1ccn2c(-c3csc(Nc4ccc(C(=O)O)cc4)n3)c(C)nc2c1,-23.2,
COCCNc1ncnc2c1ncn2[C@H]1CN(CCN2CCOCC2)C[C@@H](CO)O1,22.6,
COC(=O)[C@@]12C[C@@H](CC(=O)N3CCCCC3)C(=O)N(Cc3ccc4c(c3)OCO4)C1=CCC(C)(C)C2,-21.7,
CCCc1c(C)nc2scc(-c3ccc(Cl)cc3)n2c1=O,-1.68,
O=C(CCl)Nc1cccc(CP(=O)(c2ccccc2)c2ccccc2)c1,,4.11 µM (active)
COc1cc(C(O)c2nc(-c3cnn(C)c3)cs2)ccc1F (centres undefined),4.84,
Cc1cccc(NS(=O)(=O)c2ccc(C)c(C(N)=O)c2)c1,4.32,
COc1ccc(NC(=O)C2Cc3c(-c4cccc(NC(C)=O)c4)ccnc3O2)cc1OC (centres undefined),-32.4,
CCC(C(=O)NCc1ccccc1)n1c(Cc2cc(F)cc(F)c2)nc2ccccc21 (centres undefined),19.4,
Cc1cc(Cl)ccc1-c1nc(NCCN(C)C)nc2ccsc12,,20.6 µM (active)
Nc1c(C(=O)NCc2ccccc2)nnn1Cc1cccc(Cl)c1,,13 µM (active)
O=C1C(Cl)=C(Oc2ccccc2)C(=O)c2ccccc21,,4.11 µM (active)
COc1ccc(CN2C(=O)C(CC(=O)NCCN3CCOCC3)CC(C(=O)N(C(C)C)C(C)C)=C2C)cc1 (centres undefined),1.88,
CC(C)(C(=O)NO)c1ccccc1,-14.5,
O=C(OCc1cn([C@@H]2C[C@H](c3ccc(Cl)cc3)N(Cc3cccs3)C[C@H]2O)nn1)c1ccccc1,1.48,
COc1cccc(CNc2nc(C(F)(F)F)nc3ccccc23)c1,,23.1 µM (active)
CCCOc1ccc(/C=N/NC(=O)C2CC2)c(OCCC)c1,-1.92,
CCCCCn1c(=O)[nH]c2cc(C(=O)NCCCN3CCCCC3C)ccc2c1=O (centres undefined),,23.1 µM (active)
C#Cc1cc(N2CCN(C(=O)c3ccoc3)CC2)n2nc(-c3cccc(Cl)c3)cc2n1,,14.6 µM (active)
CN(Cc1ccccc1)C(=O)[C@@H]1CCCN1C(=O)[C@@H]1CCCN1C(=O)c1c(F)cccc1F,24.6,
COc1ccccc1NC(=O)C1CCCN1S(=O)(=O)c1ccc(Cl)cc1 (centres undefined),-2.2,
CCCCCCN1C[C@H](O)[C@@H](n2cc(C3CC3)nn2)C[C@@H]1c1ccc(Cl)cc1,-1.63,
COc1cccc(C(O)c2nc(-c3ccc(C)c(C)c3)cs2)c1 (centres undefined),-23.1,
COC(=O)C[C@@H]1C=C[C@@H](NS(=O)(=O)c2cccc(OC)c2)[C@@H](CO)O1,12.9,

Compound,"activity, negative = less viability [%]",Potency
COCCCN1C(=O)C(CC(=O)NCc2cccs2)CC(C(=O)N2CCOCC2)=C1C (centres undefined),13.1,
COc1ccc(C(=O)NCC[N+](C)(C)C)cc1,21.8,
CCCCc1nnc(NC(=O)CS(=O)(=O)Cc2ccccc2)s1,9.31,
CC1CN(C(=O)c2cccc(NS(=O)(=O)c3ccc(Br)cc3)c2)CC(C)O1 (centres undefined),-3.46,
COc1cc(C=NC2CCCCC2)ccc1O,11.8,
COc1ccc(OC)c(CN2C(=O)CCC2(C)c2nnnn2Cc2ccccc2)c1 (centres undefined),6.01,
CC(=O)c1nn(-c2ccccc2)c(=Nc2ccccc2)cc1C,12.8,
O=[N+]([O-])c1ccccc1NCc1ccccc1Cl,-10.6,
COc1cc(C(=O)OCCCN2CCOCC2)cc(OC)c1OC,12.7,
COC(=O)[C@]12CCCCC=C1N(Cc1ccc3c(c1)OCO3)C(=O)[C@H](CC(=O)NCc1cccs1)C2,-16.6,
CC(=O)NC(c1ccccc1)c1nc(-c2ccccc2C)cs1 (centres undefined),13.7,
N#Cc1ccc(-c2nc3c(Cl)cc(C(F)(F)F)cn3c2Cc2ccccc2C(F)(F)F)cc1,13.4,
CCCCNC(=O)C[C@@H]1C[C@@]2(C(=O)OC)CC(C)(C)CC=C2N(Cc2ccco2)C1=O,8.85,
COc1ccc(C(C(=O)NCc2ccccc2)n2c(=O)c(-c3ccccc3)nc3ccccc32)cc1 (centres undefined),-16.2,
CC1CCC2(CC1)NC(=O)N(CC(=O)NCc1ccco1)C2=O (centres undefined),-3.13,
Cc1cc(C)cc(OCC(=O)NNC(=O)c2cc3ccccc3oc2=O)c1,10.5,
O=C(Nc1ccccc1Cl)/C(Cl)=C(\Cl)S(=O)c1ccccc1 (centres undefined),,20.6 µM (active)
COCOCCn1cc(CN2CCS(=O)(=O)N(Cc3ccc(-c4ccccc4)cc3)C(CC(C)C)C2=O)nn1 (centres undefined),-10,
Fc1cccc(Cc2c(-c3ccc(Cl)cc3)nc3ccc(Cl)cn23)c1,-1.75,
COc1ccccc1-n1nnnc1S(=O)(=O)Cc1ccc(Cl)cc1,,20.6 µM (active)
COc1ccccc1NC(=O)COC(=O)COc1ccccc1F,1.92,
O=C(N/N=C/c1ccc(Cl)cc1)c1nc2ccc([N+](=O)[O-])cc2c(=O)[nH]1,7.24,
O=C(c1cc(-c2ccc(O)cc2)on1)N1CCCc2ccccc21,9.42,
Cc1nc(C(F)(F)F)ccc1C(=O)N1CCC1(C)C(=O)NS(=O)(=O)c1ccccc1Cl (centres undefined),23.3,
